PubChem BioAssay AID1159580 (chemical genetic matrix, 2015)
Screen size: about 5,500 compounds; about 2,000 (36%) were called active. Inconclusive results (about 18%) are left out. Rule as the data show it: active = normalized growth mostly below about 0.91 (no sharp cut-off); inconclusive = no clear call, values can overlap the other calls; inactive = mostly above about 0.92. Some of the results follow.

Experiment: chemical genetic growth profiling, strain panel (AID 1159580);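 also: tested at 20 µM; growth read once vehicle control cultures reached saturation at 30 °C; 1 = growth at the plate median or of vehicle wells; lower values mean less growth of the strain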
Conditions: growth OD

Measured: normalized growth

Cc1ccc(S(=O)(=O)NC(=O)NN2CC3CCCC3C2)cc1 (stereo not drawn)
inactive: S. cerevisiae deletion strains, locus YJR043C, strain POL32, active compounds read low 0.991 | S. cerevisiae deletion strains, locus YJR066W, strain TOR1, active compounds read low 0.904 | S. cerevisiae deletion strains, locus YKL009W, strain mrt4, active compounds read low 1.02 | S. cerevisiae deletion strains, locus YKL068W, active compounds read low 1.01 | S. cerevisiae deletion strains, locus YKL085W, strain MDH1 (second series), active compounds read low 1.04 | S. cerevisiae deletion strains, locus YKL085W, strain MDH1, active compounds read low 1.04 | S. cerevisiae deletion strains, locus YKL160W, strain elf1, active compounds read low 0.98 | S. cerevisiae deletion strains, locus YKL190W, strain CNB1, active compounds read low 1.01 | S. cerevisiae deletion strains, locus YKR001C, strain vps1, active compounds read low 1.01 | S. cerevisiae deletion strains, locus YKR026C, strain gcn3, active compounds read low 0.978 | S. cerevisiae deletion strains, locus YKR091W, strain srl3, active compounds read low 0.974 | S. cerevisiae deletion strains, locus YLL001W, strain dnm1, active compounds read low 0.953 | S. cerevisiae deletion strains, locus YLL026W, active compounds read low 0.974 | S. cerevisiae deletion strains, locus YLL041C, strain sdh2, active compounds read low 0.982 | S. cerevisiae deletion strains, locus YLR027C, strain aat2, active compounds read low 0.976 | S. cerevisiae deletion strains, locus YLR039C, strain RIC1, active compounds read low 0.943 | S. cerevisiae deletion strains, locus YLR058C, strain SHM2, active compounds read low 1.01 | S. cerevisiae deletion strains, locus YLR102C, strain apc9, active compounds read low 1.01 | S. cerevisiae deletion strains, locus YLR113W, strain HOG1, active compounds read low 0.974 | S. cerevisiae deletion strains, locus YLR221C, strain rsa3, active compounds read low 0.976 | S. cerevisiae deletion strains, locus YLR258W, strain gsy2, active compounds read low 0.99 | S. cerevisiae deletion strains, locus YLR262C, strain YPT6 (second series), active compounds read low 0.927 | S. cerevisiae deletion strains, locus YLR262C, strain YPT6, active compounds read low 0.967 | S. cerevisiae deletion strains, locus YLR268W, strain sec22, active compounds read low 0.999 | S. cerevisiae deletion strains, locus YLR320W, strain mms22, active compounds read low 0.983 | S. cerevisiae deletion strains, locus YLR330W, strain CHS5, active compounds read low 1 | S. cerevisiae deletion strains, locus YLR342W, strain FKS1 (second series), active compounds read low 0.992 | S. cerevisiae deletion strains, locus YLR342W, strain FKS1, active compounds read low 0.996 | S. cerevisiae deletion strains, locus YLR357W, strain rsc2, active compounds read low 0.989 | S. cerevisiae deletion strains, locus YLR370C, strain arc18, active compounds read low 0.953 | S. cerevisiae deletion strains, locus YLR371W, strain rom2, active compounds read low 1.01 | S. cerevisiae deletion strains, locus YLR384C, strain iki3, active compounds read low 0.993 | S. cerevisiae deletion strains, locus YLR418C, strain cdc73, active compounds read low 1.02 | S. cerevisiae deletion strains, locus YML016C, strain PPZ1, active compounds read low 0.996 | S. cerevisiae deletion strains, locus YML032C, strain rad52, active compounds read low 1.01 | S. cerevisiae deletion strains, locus YML120C, strain ndi1, active compounds read low 1.01 | S. cerevisiae deletion strains, locus YML124C, strain tub3, active compounds read low 1.01 | S. cerevisiae deletion strains, locus YMR058W, strain fet3, active compounds read low 0.958 | S. cerevisiae deletion strains, locus YMR078C, strain ctf18, active compounds read low 1.02 | S. cerevisiae deletion strains, locus YMR125W, strain sto1, active compounds read low 0.966 | S. cerevisiae deletion strains, locus YMR129W, active compounds read low 0.97 | S. cerevisiae deletion strains, locus YMR205C, strain PFK2, active compounds read low 0.991 | S. cerevisiae deletion strains, locus YMR223W, strain ubp8, active compounds read low 1.03 | S. cerevisiae deletion strains, locus YMR231W, strain pep5, active compounds read low 0.989 | S. cerevisiae deletion strains, locus YMR263W, strain SAP30, active compounds read low 1.02 | S. cerevisiae deletion strains, locus YMR307W, strain GAS1, active compounds read low 1.04 | S. cerevisiae deletion strains, locus YNL067W, strain RPL9B, active compounds read low 1.03 | S. cerevisiae deletion strains, locus YNL071W, strain lat1, active compounds read low 0.974 | S. cerevisiae deletion strains, locus YNL153C, strain GIM3, active compounds read low 1 | S. cerevisiae deletion strains, locus YNL183C, strain NPR1, active compounds read low 0.92 | S. cerevisiae deletion strains, locus YNL209W, strain ssb2, active compounds read low 0.977 | S. cerevisiae deletion strains, locus YNL233W, strain BNI4, active compounds read low 1.01 | S. cerevisiae deletion strains, locus YNL248C, strain rpa49, active compounds read low 0.982 | S. cerevisiae deletion strains, locus YNL250W, strain rad50, active compounds read low 1.03 | S. cerevisiae deletion strains, locus YNL271C, strain bni1, active compounds read low 1.01 | S. cerevisiae deletion strains, locus YNL298W, strain CLA4, active compounds read low 1.04 | S. cerevisiae deletion strains, locus YNL307C, strain MCK1, active compounds read low 1.02 | S. cerevisiae deletion strains, locus YNL322C, strain KRE1 (second series), active compounds read low 0.978 | S. cerevisiae deletion strains, locus YNR049C, strain mso1, active compounds read low 0.961 | S. cerevisiae deletion strains, locus YNR052C, strain pop2, active compounds read low 1.01 | S. cerevisiae deletion strains, locus YOL012C, strain htz1 0.86 | S. cerevisiae deletion strains, locus YOL147C, strain pex11, active compounds read low 1.02 | S. cerevisiae deletion strains, locus YOR001W, strain rrp6, active compounds read low 0.99 | S. cerevisiae deletion strains, locus YOR061W, strain CKA2, active compounds read low 0.996 | S. cerevisiae deletion strains, locus YOR069W, strain VPS5, active compounds read low 1.01 | S. cerevisiae deletion strains, locus YOR070C, strain gyp1, active compounds read low 0.985 | S. cerevisiae deletion strains, locus YOR080W, strain dia2, active compounds read low 0.97 | S. cerevisiae deletion strains, locus YOR083W, strain WHI5, active compounds read low 0.982 | S. cerevisiae deletion strains, locus YOR106W, strain vam3, active compounds read low 0.968 | S. cerevisiae deletion strains, locus YOR136W, strain idh2, active compounds read low 1.01 | S. cerevisiae deletion strains, locus YOR144C, strain elg1, active compounds read low 1.01 | S. cerevisiae deletion strains, locus YOR184W, strain ser1, active compounds read low 1 | S. cerevisiae deletion strains, locus YOR231W, strain MKK1, active compounds read low 0.971 | S. cerevisiae deletion strains, locus YOR265W, strain rbl2, active compounds read low 0.967 | S. cerevisiae deletion strains, locus YOR270C, strain vph1, active compounds read low 1.03 | S. cerevisiae deletion strains, locus YOR290C, strain snf2, active compounds read low 0.939 | S. cerevisiae deletion strains, locus YOR316C, strain cot1, active compounds read low 1.01 | S. cerevisiae deletion strains, locus YPL051W, strain arl3, active compounds read low 0.959 | S. cerevisiae deletion strains, locus YPL078C, strain atp4, active compounds read low 0.978 | S. cerevisiae deletion strains, locus YPL106C, strain sse1, active compounds read low 1 | S. cerevisiae deletion strains, locus YPL240C, strain hsp82, active compounds read low 0.985 | S. cerevisiae deletion strains, locus YPL256C, strain CLN2, active compounds read low 0.965 | S. cerevisiae deletion strains, locus YPR119W, strain clb2, active compounds read low 1.01 | S. cerevisiae deletion strains, locus YPR141C, strain kar3, active compounds read low 1.03 | S. cerevisiae deletion strains, locus YPR163C, strain tif3, active compounds read low 1.02 | S. cerevisiae deletion strains, locus YPR167C, strain met16, active compounds read low 1.02 | S. cerevisiae deletion strains, strain wtn01, active compounds read low 1 | S. cerevisiae strains, strain wild type, active compounds read low 0.997
